# Screening results from PubChem BioAssay.
# VP16 counter: inhibits Gal4-VP16 luciferase reporter, ROR gamma counter-screen; Drosophila S2 Gal4-VP16 UAS-luciferase, luminescence, 20 h; Potency, µM (top dose mostly 53.6 µM), for the others: top-dose activity, negative = inhibition, most hits filed as inhibitors; hit rate 3.5% among 310,000; AID 2546;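 note: Gal4-VP16 expression switched on by copper sulfate through the metallothionein promoter; potency is the fitted concentration of half-maximal effect; % is set by controls: 0 for no effect and ±100 for the full control effect; nearly all actives have a fitted effect of over 50% in size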
# ELG1 DNA repair: inhibitors of ELG1-dependent DNA repair in HEK293T cells. hit rate 2.3% among 330,000. HEK293T ELG1-luciferase reporter, luminescence, 16 h; DNA damage induced by 5-fluorouridine. Potency, µM (titrated, usually from 46.1 µM), inactives show at the top dose activity change, negative = inhibition, hits mostly inhibitors; note: potency is the fitted concentration of half-maximal effect; % is set by controls: 0 for no effect and ±100 for the full control effect; nearly all actives have a fitted effect of over 55% in size
#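 Quantitative HTS, concentration-response format. 2,000 cells/well co-treated with 5-fluorouridine and compound, 16 hr in 5% CO2 at 37 °C; ONE-Glo luminescence read after 30 min.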
# RORg inh: blocks mouse ROR gamma transcriptional activity; P51450; Drosophila S2 Gal4-RORgamma UAS-luciferase reporter, 20 h; Potency, µM (series often up to 53.6 µM), for inactives: top-dose activity change, negative = inhibition, actives largely listed as inhibitors; hit rate 5.4% among 310,000; AID 2551; note: potency is the fitted concentration of half-maximal effect; % is set by controls: 0 for no effect and ±100 for the full control effect; nearly all actives have a fitted effect of over 60% in size
# Target sequence (P51450 whole entry, looked up, the tested form may be a part): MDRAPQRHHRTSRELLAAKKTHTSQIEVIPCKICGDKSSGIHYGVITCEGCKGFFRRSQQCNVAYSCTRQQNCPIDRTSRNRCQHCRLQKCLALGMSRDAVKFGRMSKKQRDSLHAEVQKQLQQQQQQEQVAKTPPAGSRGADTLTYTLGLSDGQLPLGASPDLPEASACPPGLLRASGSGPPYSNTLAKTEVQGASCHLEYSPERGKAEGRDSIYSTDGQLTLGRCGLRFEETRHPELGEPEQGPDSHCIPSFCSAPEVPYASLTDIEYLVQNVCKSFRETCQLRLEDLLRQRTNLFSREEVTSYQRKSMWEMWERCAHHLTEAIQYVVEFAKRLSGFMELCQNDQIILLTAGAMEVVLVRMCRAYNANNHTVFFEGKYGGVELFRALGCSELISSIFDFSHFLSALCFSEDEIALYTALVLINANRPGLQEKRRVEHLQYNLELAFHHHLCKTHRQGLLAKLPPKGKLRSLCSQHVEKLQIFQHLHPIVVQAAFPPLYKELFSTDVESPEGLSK
#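 Compounds are pin-transferred onto Drosophila Schneider cells expressing a copper-inducible Gal4–ROR gamma transactivation domain fusion. After 1 hr, copper sulfate is added to 700 uM final; luciferase is read 20 hr later.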
# p53 reactivation: re-activators of mutant p53. H1299 p53-A138V BP100-luciferase reporter, luminescence, 24 h. Potency, µM (top dose mostly 92.2 µM), for inactives: at the top dose activity change, positive = activation, usual class: activators. hit rate 0.063% among 320,000; note: potency is the fitted concentration of half-maximal effect; % of control where 0% means no effect; nearly all actives have a fitted effect of over 45% in size
#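 H1299 (p53-null), stable ts p53-A138V + BP100-Luc; 1000 cells/well, Opti-MEM/10% FBS; cpd 4 pt, 1:5; 24 h, 37 deg C, 5% CO2; detection reagent 10 min RT; luminescence.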
# Giardia kill: Giardia lamblia killing. AID 540267. hit rate 0.15% among 340,000. Giardia lamblia trophozoite viability. activity change, % at 7.66 µM, hits read low; in the data active = activity change below about -80%; inconclusive = between about -30% and that limit;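 note: parasites exposed to compound for two days anaerobically before the ATP read; % is set by controls: 0 for no effect and ±100 for the full control effect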
#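 Luminescent ATP signal served as the viability read-out, measured 15-30 min after adding ATP detection reagent to trophozoites that had been incubated with compounds for 48 hrs at 37 deg C anaerobically at 100 cells/well.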
# BRCA1 expr act: activators of BRCA1 expression. MCF7-BRCA1-FFLuc reporter, luminescence, 48 h; response scale: scaled: vehicle 0%, 10 µM genistein 100%. Potency, µM (top dose mostly 46.1 µM), inactives show top-dose activation, hits mostly activators. hit rate 1.1% among 380,000. AID 624202; note: potency is the fitted concentration of half-maximal effect; nearly all actives have a fitted effect of over 80% in size
#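 Luminescence from a BRCA1-driven firefly luciferase in MCF7 cells was the read-out, taken 15 min after substrate addition following 48 h compound exposure at 37 °C. Data were normalized to a 10 microM genistein control and DMSO vehicle.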
# * = called active by the depositor; ? = inconclusive; . = not tested or not shown; [ ] = dose if it differs, or a comment. Rows were chosen to be rich in hits. Some 7.6% of all compounds tested hit in one or more screens of this group. Unless noted, calls come from the whole dose curve; as a rule, active = well fitted curve in the direction sought with a large enough effect; inconclusive = small, poorly fitted or top-dose-only effect, or another doubt; inactive = no such curve, though single readings can be large; an effect the other way counts as inactive or inconclusive.
SMILES,VP16 counter,ELG1 DNA repair,RORg inh,p53 reactivation,Giardia kill,BRCA1 expr act
O=C(Cc1ccccc1Nc1c(Cl)cccc1Cl)OCO/N=[N+](\[O-])N1CCCC1,18µM*,.,?,.,-16,.
O=C(COC(=O)c1ccccn1)NCc1cccc(Cl)c1,.,12%,.,-4%,13,-13%
CN(C)c1ccc(N=Nc2ccccc2Br)cc1,?,?,8.9µM*,?,-14,-20%
CN(Cc1ccccc1)C(=O)c1ccc(NC(=O)C2CCCN(C(=O)OC(C)(C)C)C2)cc1 (configuration not stated),.,21µM*,.,1%,14,-62%
COc1ccc(Nc2cc(C)nc3nc(C)nn23)cc1Cl,-7%,?,11%,-5%,-11,-11%
S=c1[nH]nc(-c2ccccc2)o1,-3%,14%,26%,1%,-8,-4%
COc1ccc(-c2cc3ncnc(Cl)c3s2)cc1,-12%,?,-28%,?,-16,56%
CCOc1ccc(CC(=O)Nc2c(C(=O)c3ccc(F)cc3)oc3ccccc23)cc1OCC,.,.,.,.,.,12%
Cc1c(C(=O)NCC(C)(C)N2CCOCC2)oc2ccccc12,.,28%,.,9%,2,6%
COc1ccc(OC)c(S(=O)(=O)N2CCC3(CC2)CC(=O)c2ccccc2O3)c1,.,-9%,.,-6%,-5,-3%
CCOC(=O)N1CCN(C(=O)c2cn(CC(C)C)c(=O)c3c2c2ccccc2n3C)CC1,0%,18µM*,-11%,-17%,6,-18%
Cc1cc(C)c2nc(N3CCC(C(=O)NCc4cccnc4)CC3)sc2c1,-10%,-9%,3%,6%,15,40%
O=C(NC(=S)Nc1cccc(CO)c1)c1ccc(-c2ccccc2)cc1,2.8µM*,10%,1.6µM*,5%,-19,28%
COc1ccccc1NC(=S)N(Cc1ccco1)Cc1cc2cccc(C)c2[nH]c1=O,-8%,16µM*,18%,-4%,-15,-53%
COc1ccc(CCNc2ncnc3[nH]ncc23)cc1OC,13µM*,?,-27%,10%,-11,-27%
Cc1sc2ncnc(Sc3ccccc3C(=O)Nc3ccc(C#N)cc3)c2c1C,-7%,?,4%,2%,11,-61%
FC(F)(F)c1cccc(Oc2nc(-c3ccccc3)nnc2C(F)(F)F)c1,-11%,?,20%,-1%,-4,-3%
CCN(CC)C(=O)/C=C/c1ccccc1,.,?,.,?,8,55%
COc1ccc(-c2cc(C(=O)NNC3=NCCC3)c3c(C)nn(-c4ccccc4)c3n2)cc1,?,-2%,0.32µM*,0%,-16,-21%
O=C(Nc1ccccc1)c1ncoc1-c1ccc(Cl)cc1,7%,11%,13%,3%,-15,-47%
CS(=O)(=O)Nc1cccc(C2=NN(C(=O)c3cccc([N+](=O)[O-])c3)C(c3cccs3)C2)c1 (configuration not stated),-1%,13µM*,-4%,3%,7,-6%
COc1ccccc1-c1cc(C(=O)NCc2cccs2)no1,19%,?,32%,14%,-8,6%
O=C1NC[C@@H](CCCCN2CCN(CC3CCCCC3)C(=O)C2=O)N(CC2CCCCC2)C1=O,.,.,.,.,.,22%
CN(C)CCCN=Cc1c(-c2ccccc2)[nH]n(-c2nc3ccccc3s2)c1=O,-13%,-3%,0%,5%,10,-48%
O=[N+]([O-])c1cc(C(F)(F)F)ccc1NCCc1c[nH]c2ccc(O)cc12,?,7%,39%,3%,4,-20%
SMILES,VP16 counter,ELG1 DNA repair,RORg inh,p53 reactivation,Giardia kill,BRCA1 expr act
Cc1nc2ccccn2c1-c1ccnn1S(=O)(=O)c1ccc(F)cc1,?,18µM*,0%,-5%,1,-39%
Cc1cc(C(=O)CSc2nnnn2-c2ccc(O)cc2)c(C)n1Cc1ccc2c(c1)OCO2,?,18µM*,8%,16%,2,-46%
S=c1[nH]nc(-c2ccc(Br)cc2)n1-c1ccc(Br)cc1,?,2%,11µM*,-5%,-1,49%
COc1ccc(CCNc2ncnc3sc(C)cc23)cc1OC,0.4µM*,?,?,1%,6,-55%
O=S(=O)(c1ccc(Cl)nc1)N1CCCC1,.,0%,.,5%,6,6%
Clc1ccc(OCc2nc(-c3ccncc3)no2)c(Br)c1,-1%,?,0%,?,9,4µM*
CCN1C(=O)c2cccc3c(S(=O)(=O)Nc4ccc(OC)cc4OC)ccc1c23,18µM*,?,?,-14%,6,-22%
CC(C)(C)OC(=O)N[C@@H](Cc1ccccc1)c1nnc(S(=O)(=O)Cc2cccc(F)c2)o1,4.5µM*,?,4.5µM*,-13%,13,-82%
CCOC(=O)c1ccc(N2C(=O)C=C(N3CCOCC3)C2=O)cc1,-11%,1%,25%,1%,-1,-1%
CCOC(=O)C1(CC/C(C)=N\NC(N)=O)CC(C)OC1=O (configuration not stated),?,0%,-2%,-4%,24,-7%
CC(=O)Nc1ccc(C(=O)Nc2nc(-c3ccccn3)cs2)cc1,4%,?,7.9µM*,3%,3,0%
O=C(CCc1nc(-c2ccccc2Cl)no1)NC1CCCCC1,3%,-1%,11%,-2%,-6,-8%
CN(CC(=O)Nc1cccc(F)c1)C(=O)CCC1CCCCC1,.,-8%,.,-1%,-24,-11%
CCCCc1nn2c(=O)cc(COC(=O)c3ccc4c(c3)OCO4)nc2s1,.,.,.,.,.,10%
COc1ccc(-c2nc(-c3ccccc3OC)no2)cc1OC,-6%,?,30%,?,7,10µM*
CC(=O)N(C1=C(N)C(=O)c2ccccc2C1=O)C(C)C,0%,23µM*,11µM*,-1%,-15,6%
Cc1nnc(SCc2nc(N)nc(Nc3ccccc3)n2)s1,-8%,?,?,2%,1,?
